# Laboratory results: PubChem BioAssay (EPA / NIEHS)
# Where “and” joins values, the source holds several entries; their conditions need not be identical. Equal entries are not always repeated. Results filed as inconclusive are left out. Some structures have more than one record in an assay (separate samples or runs), and their calls can disagree. Calls of active or inactive are those of the source. Rule for the calls: active = hit-call score of the fitted dose curve at least 0.9, where 1 is the maximum; inconclusive = response in the unintended direction; inactive = score below 0.9.
# Assays:
# [1] = ATG_XTT_Cytotoxicity: Cytotoxicity Assessment in the Attagene TRANS-FACTORIAL HepG2 Assay (AID 2283584);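 for AC50: cells exposed to compound for 24 h before reading; active means loss of viability signal versus DMSO baseline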
# In short: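 XTT readout of cell number in transfected HepG2 cells, 24 h post-dosing; DMSO serves as negative control and baseline, with activity taken as loss of viability signal.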
# [2] = TOX21_p53_BLA_p2_viability: Viability Assessment in the Tox21 HCT-116 p53 Agonism Beta-lactamase Assay, Phase 2 (AID 2283591);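 note: compound exposure lasted 16 h at 37 °C; actives lower the ATP signal meaning cytotoxicity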
# In short: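 HCT-116 p53-bla cells (4000/well) rested 5 h at 37C, then received compounds in DMSO (217-fold dilution) for 16 h at 37C, 5% CO2. After the CCF4 read, CellTiter-Glo was added; ATP luminescence was read after 30 min at room temperature.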
# [3] = molecular target: Cellular tumor antigen p53 (Homo sapiens) (UniProt P04637); experiment: TOX21_p53_BLA_p2_ratio: Tox21 HCT-116 p53 Agonism Beta-lactamase Assay, Ratio, Phase 2 (AID 2283592)
# Sequence of Cellular tumor antigen p53 (Homo sapiens) (P04637 whole entry, looked up): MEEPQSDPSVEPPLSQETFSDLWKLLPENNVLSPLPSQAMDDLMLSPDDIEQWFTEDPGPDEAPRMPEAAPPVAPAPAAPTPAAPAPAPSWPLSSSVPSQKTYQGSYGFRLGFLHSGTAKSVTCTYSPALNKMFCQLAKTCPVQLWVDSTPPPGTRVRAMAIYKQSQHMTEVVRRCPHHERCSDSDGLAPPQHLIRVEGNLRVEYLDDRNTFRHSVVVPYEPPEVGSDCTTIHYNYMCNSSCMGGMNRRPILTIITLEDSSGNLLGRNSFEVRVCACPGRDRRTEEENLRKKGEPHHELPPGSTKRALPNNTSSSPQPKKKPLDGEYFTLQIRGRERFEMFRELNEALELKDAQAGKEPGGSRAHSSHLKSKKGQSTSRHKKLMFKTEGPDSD
# In short: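 In this cell-based reporter format, HCT116 cells were dosed with chemicals delivered from DMSO by 217-fold dilution and incubated 16 h at 37C. Emission at 460 and 530 nm after 2 h CCF4-AM loading provided the ratio, fitted upward versus DMSO.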
# [4] = TOX21_p53_BLA_p3_viability: Viability Assessment in the Tox21 HCT-116 p53 Agonism Beta-lactamase Assay, Phase 3 (AID 2283593);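 note: cells exposed to compound for 16 h before reading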
# In short: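 HCT-116 cells (4000/well) rested 5 h at 37C, then got DMSO compounds by pin tool (217-fold dilution) for 16 h at 37C, 5% CO2. After the bla read, CellTiter-Glo was added and luminescence read at 30 min, room temperature.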
# [5] = molecular target: Cellular tumor antigen p53 (Homo sapiens) (UniProt P04637); experiment: TOX21_p53_BLA_p3_ratio: Tox21 HCT-116 p53 Agonism Beta-lactamase Assay, Ratio, Phase 3 (AID 2283596)
# In short: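 HCT116 p53-bla cells (4000/well) given compound in DMSO (217-fold dilution) after 5 h, incubated 16 h at 37C. CCF4-AM substrate 2 h at room temperature; 460/530 nm emission ratio, gain fitted against DMSO.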
smiles,measurement,setting,value
CCCCCCOC(=O)c1ccc(O)cc1,AC50,[1],149 µM (active)
same,outcome,[2],inactive
same,AC50,[3],67.3 µM (active)
same,outcome,[3],inactive
same,outcome,[4],inactive
same,AC50,[5],86 µM (active)
same,outcome,[5],inactive
CNNCc1ccc(C(=O)NC(C)C)cc1,outcome,[1],inactive
same,outcome,[2],inactive
same,outcome,[3],inactive
same,outcome,[4],inactive
same,outcome,[5],inactive
Nc1ccc(O)c(C(=O)O)c1,outcome,[1],inactive
same,outcome,[2],inactive
same,outcome,[3],inactive
same,outcome,[4],inactive
same,outcome,[5],inactive
CCCCCCCCCC=CCC1CC(=O)OC1=O (stereo not drawn),outcome,[1],inactive
same,outcome,[2],inactive
same,outcome,[3],inactive
same,outcome,[4],inactive
same,outcome,[5],inactive
CC(O)COc1ccccc1 (stereo not drawn),outcome,[1],inactive
same,outcome,[2],inactive
same,outcome,[3],inactive
same,outcome,[4],inactive
same,outcome,[5],inactive
c1cnc2c(c1)ccc1cccnc12,outcome,[1],inactive
same,outcome,[2],inactive
same,AC50,[3],38.3 µM (active)
same,outcome,[3],inactive
same,outcome,[4],inactive
same,outcome,[5],inactive
O=c1cc(-c2ccccc2)oc2ccc3ccccc3c12,outcome,[1],inactive
same,outcome,[2],inactive
same,outcome,[3],inactive
same,outcome,[4],inactive
same,outcome,[5],inactive
CC(C)(C)c1ccc(O)c(O)c1,outcome,[1],inactive
same,outcome,[2],inactive
same,outcome,[3],inactive
same,outcome,[4],inactive
same,outcome,[5],inactive
CC1=CC(=O)c2ccccc2C1=O,outcome,[1],inactive
same,AC50,[2],51.1 µM (active)
same,outcome,[2],inactive
same,outcome,[3],inactive
same,AC50,[4],35.7 µM (active) and 36.7 µM (active)
same,AC50,[5],29.7 µM (active) and 41.4 µM (active)
O=S(=O)(O)c1ccc2cc(O)ccc2c1,outcome,[1],inactive
same,outcome,[2],inactive
same,outcome,[3],inactive
same,outcome,[4],inactive
same,outcome,[5],inactive
COc1cc([N+](=O)[O-])ccc1N,outcome,[1],inactive
same,outcome,[2],inactive
same,outcome,[3],inactive
same,outcome,[4],inactive
O=C1OC(=O)c2cc(-c3ccc4c(c3)C(=O)OC4=O)ccc21,outcome,[1],inactive
same,outcome,[2],inactive
same,outcome,[3],inactive
same,outcome,[4],inactive
same,outcome,[5],inactive
CC(C)(C)c1ccc(CCC=O)cc1,outcome,[1],inactive
same,outcome,[2],inactive
same,outcome,[3],inactive
same,outcome,[4],inactive
same,outcome,[5],inactive
CCCCCCCCCCCCCCCCCC[N+](C)(C)Cc1ccccc1,AC50,[1],29 µM (active)
same,AC50,[2],41.1 µM (active)
same,AC50,[3],74.3 µM (active)
same,AC50,[4],24.4 µM (active)
same,AC50,[5],60.6 µM (active)
Oc1ccc(Cc2ccccc2O)cc1,outcome,[1],inactive
same,outcome,[2],inactive
same,outcome,[3],inactive
same,outcome,[4],inactive
same,outcome,[5],inactive
C=CC(=O)OCC(CO)(COCC(COC(=O)C=C)(COC(=O)C=C)COC(=O)C=C)COC(=O)C=C,AC50,[1],29.3 µM (active)
same,AC50,[2],4.15 µM (active)
same,AC50,[3],78.7 µM (active)
same,AC50,[4],3.91 µM (active)
same,outcome,[5],inactive
C[C@]12CC[C@@H]3c4ccc(O)cc4CC[C@H]3[C@@H]1CC[C@@H]2OC(=O)CCC1CCCC1,outcome,[1],inactive
same,outcome,[2],inactive
same,outcome,[3],inactive
same,outcome,[4],inactive
same,outcome,[5],inactive
O=C(Nc1cccc([N+](=O)[O-])c1)c1cc2ccccc2cc1O,outcome,[1],inactive
same,outcome,[2],inactive
same,AC50,[3],1.17 µM (active)
same,outcome,[4],inactive
same,AC50,[5],1.1 µM (active)
Oc1c(Cl)ccc(Cl)c1Cl,outcome,[1],inactive
same,outcome,[2],inactive
same,outcome,[3],inactive
same,outcome,[4],inactive
same,outcome,[5],inactive
Oc1c(Cl)cc(Cl)cc1Sc1cc(Cl)cc(Cl)c1O,AC50,[1],41.5 µM (active)
same,AC50,[2],43.1 µM (active) and 23.4 µM (active) and 76.2 µM (active)
same,outcome,[2],inactive
same,AC50,[4],73.1 µM (active) and 36.2 µM (active) and 1.49 µM (active)
same,outcome,[4],inactive
CCCCCCCCCCCC[N+](C)(C)CCCCCCCCCCCC,AC50,[1],62.4 µM (active)
same,AC50,[2],23.5 µM (active)
same,AC50,[3],41.4 µM (active)
same,AC50,[4],50.7 µM (active)
same,AC50,[5],66.5 µM (active)
Cc1ccccc1C(OCCN(C)C)c1ccccc1 (stereo not drawn),outcome,[1],inactive
same,outcome,[2],inactive
same,outcome,[3],inactive
same,outcome,[4],inactive
same,outcome,[5],inactive
CCCCCCCCCCCCCC[n+]1ccccc1,AC50,[1],28.3 µM (active)
same,outcome,[2],inactive
same,AC50,[3],4.85 µM (active)
same,outcome,[4],inactive
same,AC50,[5],14.1 µM (active)
Nc1cc(Cl)c(-c2cc(Cl)c(N)cc2Cl)cc1Cl,outcome,[1],inactive
same,AC50,[2],31.3 µM (active) and 40.9 µM (active)
same,AC50,[3],69 µM (active) and 81.7 µM (active)
same,AC50,[4],70.8 µM (active) and 63.8 µM (active)
same,AC50,[5],86.4 µM (active) and 84.5 µM (active)
CC(C)(O)C(=O)c1ccccc1,outcome,[1],inactive
same,outcome,[2],inactive
same,outcome,[3],inactive
same,outcome,[4],inactive
O=C(NO)c1ccccc1,outcome,[1],inactive
same,outcome,[2],inactive
same,outcome,[3],inactive
same,outcome,[4],inactive
same,outcome,[5],inactive
c1ccc(CNc2ncnc3c2ncn3C2CCCCO2)cc1 (stereo not drawn),outcome,[1],inactive
same,outcome,[2],inactive
same,outcome,[4],inactive
NCc1cccc(CN)c1,outcome,[1],inactive
same,outcome,[2],inactive
same,outcome,[3],inactive
same,outcome,[5],inactive
Cc1cc(=O)oc2cc(O)ccc12,outcome,[1],inactive
same,outcome,[2],inactive
same,outcome,[3],inactive
same,outcome,[4],inactive
same,outcome,[5],inactive
CC(C)C=O,outcome,[1],inactive
same,outcome,[2],inactive
same,outcome,[4],inactive
CCCCCCC(C)(C)C(=O)O,outcome,[5],inactive
CCOCCOCC,outcome,[2],inactive
same,outcome,[4],inactive
same,outcome,[5],inactive
Cc1ccc(S(=O)(=O)O)cc1,outcome,[1],inactive
same,outcome,[2],inactive
same,outcome,[4],inactive
O=C1c2ccccc2C(=O)c2c(O)c(O)cc(O)c21,outcome,[1],inactive
same,outcome,[2],inactive
same,AC50,[3],42.8 µM (active)
same,outcome,[5],inactive
NNc1nc(-c2ccc([N+](=O)[O-])cc2)cs1,outcome,[1],inactive
same,outcome,[2],inactive
same,AC50,[3],40.1 µM (active)
same,outcome,[4],inactive
same,AC50,[5],55.7 µM (active)
